Data from PubChem BioAssay AID651828 (ICCB-Longwood Screening Facility, Harvard Medical School, 2012).
“And” between values parts separate entries of the source, which are not always exact repeats. Equal entries are not always repeated. In all, about 20,000 compounds went through this assay and about 25 (0.1%) were called active. Rule as the data show it: active = % bound below about 75%; inactive = the rest. Shown is part of a subset that was picked to be rich in actives.

The compounds below were run against Nucleoprotein (Rift valley fever virus (strain ZH-548 M12)) (UniProt P21700) (assay: inhibitors of RVFV nucleoprotein–RNA binding, primary screen, biochemical, fluorescence polarization (AID 651828)). Conditions: RVFV N-RNA binding, stronger effect = lower value, concentration not given here.
Chain of Nucleoprotein (Rift valley fever virus (strain ZH-548 M12)) (P21700 whole entry, looked up): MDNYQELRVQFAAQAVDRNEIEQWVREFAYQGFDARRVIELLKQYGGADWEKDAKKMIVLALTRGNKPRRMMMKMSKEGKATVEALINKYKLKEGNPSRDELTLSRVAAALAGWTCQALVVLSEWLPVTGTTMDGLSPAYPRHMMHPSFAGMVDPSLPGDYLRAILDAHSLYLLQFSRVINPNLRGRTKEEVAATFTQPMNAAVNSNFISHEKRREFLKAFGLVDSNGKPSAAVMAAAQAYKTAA
`CC(C)CN1C(=O)C=CC1=O` was tested, and the % bound was 86.4% (inactive). With `N#Cc1cccc2c1-c1ccccc1C2` the % bound was 96% (inactive). For `CS(=O)(=O)NCCS(=O)(=O)N1CCN(c2ccccc2)CC1`, the % bound was 97.1% (inactive). `CC(Sc1nnc(-c2c[nH]c3ccccc23)n1C)c1ccccc1` (configuration not stated) was tested, and the % bound was 96.8% (inactive). For `COc1ccc(N2CC(NC(=O)NCC3CCCO3)CC2=O)cc1OC` (configuration not stated), the % bound was 110% (inactive). `O=c1cc(-c2ccccc2)nc(SCc2ccccn2)[nH]1` was tested, and the % bound was 93.4% (inactive). For `CNS(=O)(=O)c1ccc(NC(=O)C2CC3C=CC2C3)cc1` (configuration not stated), the % bound was 99.1% (inactive). `CC(=O)Nn1nc2c(n1)C(=NNC(=O)c1ccccc1)c1nn(NC(C)=O)nc1C2=NNC(=O)c1ccccc1` was tested, and the % bound was 98.5% (inactive). With `CC(C)Nc1ncccn1` the % bound was 104% (inactive). In the case of `COc1cccc(CNc2ccc3c(c2)ncn3C)c1`, the % bound is reported as 107% (inactive). `COc1ccccc1C(c1c(C)[nH][nH]c1=O)C(C#N)C#N` (configuration not stated) was tested, and the % bound was 95.8% (inactive). With `Nn1c(Cc2ccccc2)nnc1SCC(=O)Nc1ccccc1F` the % bound was 91.9% (inactive). For `c1ccc2c(c1)OC1OC2Oc2ccccc21`, the % bound was 98.8% (inactive). With `O=C(Nc1ccccc1)C1CCCN(S(=O)(=O)c2ccccc2)C1` (configuration not stated) the % bound was 98.9% (inactive). With `O=C(Nc1cccc(Nc2nccc(Nc3cccc(C(F)(F)F)c3)n2)c1)C1CC1` the % bound was 112% (inactive) and 103% (inactive). `O=C(CC1CCCC1)NCc1cn2ccsc2n1` was tested, and the % bound was 97.9% (inactive). In the case of `Cn1c(=O)c2cc3c(=O)n(C)c(=O)c3cc2c1=O`, the % bound is reported as 101% (inactive). With `O=C(CCN1C(=O)c2ccccc2C1=O)Oc1c(-c2ccco2)oc2ccccc2c1=O` the % bound was 95% (inactive). `COc1ccc(C(=O)c2cnc3ccccn23)cc1Cl` was tested, and the % bound was 96.7% (inactive). In the case of `CP(=O)(O)CN1CCN(CP(C)(=O)O)CC1`, the % bound is reported as 93% (inactive). For `CCOC(=O)c1cn[nH]c1NC(=S)Nc1ccccc1`, the % bound was 98.6% (inactive). `Cc1onc(-c2ccccc2Cl)c1C(=O)N(Cc1nc(-c2ccccc2)no1)C(C)C` was tested, and the % bound was 89% (inactive). In the case of `COc1ccc(N2CCN(C(C)=C3C(=O)c4ccccc4C3=O)CC2)cc1`, the % bound is reported as 96.4% (inactive). For `Cc1[nH]c2ccccc2c1SCC(=O)Nc1nccs1`, the % bound was 108% (inactive). For `C/C(=N\N1CCN(C)CC1)C1=C(O)c2ccccc2C1=O`, the % bound was 97.6% (inactive). In the case of `CC(C)(C)c1ccc(CSc2nc3c(c(=O)[nH]2)CCC3)cc1`, the % bound is reported as 91% (inactive). For `CC(c1ccccc1)n1c(SCc2nc(-c3ccc(C(C)(C)C)cc3)no2)n[nH]c1=O` (configuration not stated), the % bound was 95.1% (inactive). With `CC1CCCCN1S(=O)(=O)CCNC(=O)c1ccccc1` (configuration not stated) the % bound was 89.1% (inactive). For `C=CCc1ccc(OCC(=O)ONN)c(OC)c1`, the % bound was 104% (inactive). In the case of `CCOC(=O)N1CCN(C(=S)Nc2ccc(Oc3ccccc3)cc2)CC1`, the % bound is reported as 92.1% (inactive). In the case of `O=c1[nH][nH]c(=O)n1/N=C/C=C\c1ccccc1`, the % bound is reported as 101% (inactive). With `CC(C)CCn1c(CO)cnc1S(=O)(=O)C(C)C` the % bound was 86.9% (inactive). For `Cc1cccc(N2CCN(C(=O)N(C)C)CC2)c1C`, the % bound was 77.7% (inactive). In the case of `Cc1cc(C(=O)Nc2ccc(C(=O)N3CCOCC3)cc2)cs1`, the % bound is reported as 88.4% (inactive). For `O=C1C=C(Nc2ccccc2)C(=O)N1Cc1ccccc1`, the % bound was 102% (inactive). In the case of `CN(C)C(C#N)c1cn(C)c2ccccc12` (configuration not stated), the % bound is reported as 94.2% (inactive). With `COC(=O)C1CC2=CC(=O)CCC2(C)C2C(O)CC3(C)C(CCC34CCC(=O)O4)C12` (configuration not stated) the % bound was 103% (inactive). `COC(=O)COc1cccc(NC(=O)Cc2cccs2)c1` was tested, and the % bound was 98.5% (inactive). `Cc1ccccc1C(=O)Nc1cccc(N(C)C)c1` was tested, and the % bound was 99.1% (inactive). With `O=C(Nc1ccc2c(c1)OCC1CCCN21)C1=Cc2ccccc2OC1` (configuration not stated) the % bound was 96.2% (inactive). In the case of `CC(C)Sc1nnc(NC(=O)C(C)(C)C)s1`, the % bound is reported as 96.3% (inactive). `CCCCN=Cc1c(O)n(-c2ccc(Cl)cc2)c(=O)[nH]c1=O` was tested, and the % bound was 85.2% (inactive). With `COCC(C)N=CC1=C(O)CC(C)(C)CC1=O` (configuration not stated) the % bound was 94.3% (inactive). `NS(=O)(=O)c1ccc(NS(=O)(=O)/C=C/c2ccccc2)cc1` was tested, and the % bound was 80.7% (inactive). For `O=C(Nc1ccccn1)c1cc2c(s1)CCCC2`, the % bound was 94.3% (inactive). For `CCC(=O)NC1(C(F)(F)F)C(=O)NC(C)=C1C(=O)OC` (configuration not stated), the % bound was 97% (inactive). For `OC1CCN(Cc2ccc[nH]2)CC1`, the % bound was 95% (inactive). For `COC(=O)c1ccc(COc2ccc3c(oc(=O)c4cc(OC)ccc43)c2C)o1`, the % bound was 87.4% (inactive). In the case of `CC(C)N1C(=O)CNC1=S`, the % bound is reported as 98% (inactive). In the case of `CN(C)c1ccc(C=NCC(O)CN=Cc2ccc(N(C)C)cc2)cc1` (configuration not stated), the % bound is reported as 97.1% (inactive). `Cc1nc2cc3nc(-c4cccs4)cnc3cc2n1C` was tested, and the % bound was 115% (inactive). In the case of `COC(=O)c1ccc(CN2CCCC(C)C2)cc1` (configuration not stated), the % bound is reported as 100% (inactive). For `O=S(=O)(c1ccccc1)N1CCn2cccc2C1c1ccccc1` (configuration not stated), the % bound was 99.1% (inactive). `O=C(O)CN1C(=O)/C(=C2/OC(=O)c3ccccc32)SC1=S` was tested, and the % bound was 95.4% (inactive). With `CCc1ccc2[nH]c(=O)c(Cc3ccccc3)c(O)c2c1` the % bound was 98.2% (inactive). For `CC1CCN(CC(=O)Nc2nccs2)CC1`, the % bound was 91.9% (inactive). `C/C(=N\NC1=NCCCCC1)c1ccccc1` was tested, and the % bound was 95.3% (inactive). `Cc1ccc(S(=O)(=O)NCc2csc(C)n2)c(C)c1` was tested, and the % bound was 105% (inactive). With `O=C(c1cccs1)c1coc2c1cc(O)c1ccccc12` the % bound was 94.6% (inactive). For `N#Cc1c(NC(=S)NC(=O)c2ccco2)sc2c1CCCC2`, the % bound was 97.3% (inactive). For `Cc1cc(C)cc(C(=O)NC(=S)Nc2ccc3[nH]c(=O)[nH]c3c2)c1`, the % bound was 98.5% (inactive). For `O=C(c1ccc(Br)o1)n1cnc2ccccc21`, the % bound was 104% (inactive). `C[C@H](N[C@@H](CCc1ccccc1)C(=O)O)C(=O)N1Cc2ccccc2C[C@H]1C(=O)O` was tested, and the % bound was 100% (inactive). For `CCN(CC)C(=O)/C=C/c1cccc2ccccc12`, the % bound was 101% (inactive). With `COc1ccc(-c2cc(-c3cccs3)n(-c3nc(C)cc(=O)[nH]3)n2)cc1` the % bound was 109% (inactive). `O=C(C1CCCN(S(=O)(=O)c2ccccc2)C1)N1CCN(c2ccc(F)cc2)CC1` (configuration not stated) was tested, and the % bound was 102% (inactive). For `COc1ccc(C(C)=CC(=O)C(C)(C)C)cc1`, the % bound was 96.7% (inactive). For `O=C1c2ccc(-c3nc4ccccc4c(=O)o3)cc2C(=O)N1c1ccc2c(c1)OCO2`, the % bound was 90% (inactive). `CSC(=S)Nc1ccc(C)cc1` was tested, and the % bound was 92% (inactive). With `CCCNC1=C(c2ccc(OC)cc2)C(=O)c2ccccc21` the % bound was 95.2% (inactive). In the case of `CC(C)CC(=O)Nc1ccncc1`, the % bound is reported as 86% (inactive). For `Cc1[nH]nc2c1C1C(C2)C1(C)C` (configuration not stated), the % bound was 96.4% (inactive). `Cc1ccc(C(=O)c2sc3[nH]c(=O)c(C(=O)O)cc3c2N)cc1` was tested, and the % bound was 97.7% (inactive). With `CNC(C)c1ccc(OC)c(OC)c1` (configuration not stated) the % bound was 91% (inactive). With `N#CCCSc1nccn1Cc1ccccc1` the % bound was 106% (inactive). For `CCCCOc1ccc(C(C)(C#N)CC#N)cc1` (configuration not stated), the % bound was 102% (inactive). In the case of `CC(Cn1cnc2ccccc21)C(=O)N/N=C/c1ccccc1` (configuration not stated), the % bound is reported as 98.5% (inactive). With `O=C1CC2(CCCC2)C(=O)N1c1ccc(S(=O)(=O)NCc2ccco2)cc1Cl` the % bound was 94.5% (inactive). With `CC1(C)C(=O)C2(C(=O)Nc3cccc(C(F)(F)F)c3)CCC1C2` (configuration not stated) the % bound was 98.6% (inactive). With `CC(C)(O)C(/C=C/c1ccccc1)=N/NC(N)=O` the % bound was 96.4% (inactive). In the case of `COc1ccc(-c2nc3c(c(=O)c4ccccc4n3C)c(=O)n2Cc2ccco2)cc1`, the % bound is reported as 95.8% (inactive). With `O=c1[nH]c(O)c(C=Nc2ccccc2)c(=O)[nH]1` the % bound was 101% (inactive). For `O=S(=O)(NNc1ncnc2sccc12)c1ccc(Cl)cc1`, the % bound was 97.8% (inactive). For `CCC1CCC(N(CC)CCN(C)C)CC1` (configuration not stated), the % bound was 112% (inactive). With `C/C(=N/NC(=O)c1ccoc1C)c1ccc(NC(=O)c2ccco2)cc1` the % bound was 91.1% (inactive). With `CN1CCC(N(C)C(=O)Nc2c[nH]c3ccccc23)CC1` the % bound was 96.9% (inactive). With `CN(C)C(=O)c1cc(Br)ccc1Cl` the % bound was 99.9% (inactive). `CCN(CC)CCN1C(=O)C(O)=C(C(=O)/C=C/c2ccco2)C1c1ccc(OC)cc1` (configuration not stated) was tested, and the % bound was 97.9% (inactive). In the case of `CN(C)NS(=O)(=O)C1CCS(=O)(=O)C1` (configuration not stated), the % bound is reported as 93% (inactive). With `Cc1ccc2oc(C(=O)N(C)c3ccccc3)c(C)c2c1` the % bound was 97.6% (inactive). In the case of `CSc1n[nH]c(N)c1-c1ccccn1`, the % bound is reported as 93.7% (inactive). With `S=C(c1ccccn1)N1CCN(C(=S)c2ccccn2)CC1` the % bound was 96.1% (inactive). `O=S1(=O)CC(S(=O)(=O)c2ccccc2)c2ccccc21` (configuration not stated) was tested, and the % bound was 92.2% (inactive). In the case of `CC1=Nc2c(ccc3cccnc23)C1(C)C`, the % bound is reported as 45.3% (active). For `O=C(Nc1ccc(C(=O)N2CCCc3ccccc32)cc1)c1ccco1`, the % bound was 95.2% (inactive). In the case of `COc1cccc(-c2ccc(=O)n(CC(=O)NCc3ccccc3)n2)c1`, the % bound is reported as 85% (inactive). With `O=C(CN1CCSCC1)N/N=C/c1ccc(Br)cc1` the % bound was 101% (inactive). `COCn1c(=O)[nH]c2ccccc21` was tested, and the % bound was 91.1% (inactive). In the case of `COC(=O)C12CCC(C)(C(=O)O1)C2(C)C` (configuration not stated), the % bound is reported as 90.1% (inactive). For `Cc1[nH]cc(Br)c(=O)c1OCC(=O)O`, the % bound was 95.2% (inactive). With `COc1ccc(N=Nc2c(-c3ccc(OC)cc3)[nH]oc2=O)cc1` the % bound was 75.1% (inactive). With `O=C(CC(C(=O)O)n1cccn1)c1ccc(Br)cc1` (configuration not stated) the % bound was 98.3% (inactive). In the case of `COc1cc(C2c3c(oc4ccccc4c3=O)C(=O)N2CCCOC(C)C)cc(Br)c1O` (configuration not stated), the % bound is reported as 97.6% (inactive). In the case of `CN1CCN(C(=O)c2ccccc2NC(=O)c2ccc(Cl)cc2)CC1`, the % bound is reported as 100% (inactive). With `CCOc1ccc(C(=O)Nc2cccc(-c3ccc4nncn4n3)c2)cc1` the % bound was 107% (inactive). `CN(C(=O)c1cc2cccnc2n(C)c1=O)c1ccccc1` was tested, and the % bound was 93.7% (inactive). For `Nc1nonc1C(=NCc1ccccc1)NO`, the % bound was 96.3% (inactive).
